Screening data from PubChem.
TGFb inhibitor: TGF-b pathway inhibition; HepG2 CAGA-GFP TGF-b/SMAD3 reporter, GFP fluorescence, 18 h; TGF-beta stimulated, 500 pg/mL final; Potency, µM (doses to about 46.1 µM), for inactives: top-dose activity, negative = inhibition, most hits filed as inhibitors; 1.2% of 410,000 active; further: on the % scale 0 is the no-effect control and ±100 the full control effect; nearly all actives have a fitted effect of over 65% in size
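Read-out: total well GFP (ex488/em500-530) summed from mean per-cell fluorescence. Cells: HEPG2 CAGA-GFP, 1% FBS DMEM, 18 h at 37 degrees C with 500 pg/mL final TGF-beta. Unstimulated wells served as the full-inhibition control; stimulated DMSO wells = 0%.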
ATXN2 expr inh: ATXN2 expression inhibition; 0.72% of 360,000 active; Potency, µM (titrated, usually from 57 µM), for inactives: top-dose activity change, negative = inhibition, hits mostly inhibitors; HEK-293 ATXN2-luciferase reporter, luminescence, 24 h; AID 1745845; further: on the % scale 0 is the no-effect control and ±100 the full control effect; nearly all actives have a fitted effect of over 55% in size
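qHTS (up to 57 uM final) was run with 24 h compound exposure of reporter cells at 37 °C. Each well was multiplexed: SteadyGlo luminescence measured ATXN2-luciferase expression after a fluorogenic Gly-Phe-AFC viability readout (25 uM final).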
HepG2 viability: kills HepG2 cells in TGF-b inhibitor counter-screen. 0.76% of 410,000 active. Potency, µM (doses to about 46.1 µM), inactives show at the top dose activity change, negative = cytotoxicity, actives largely listed as cytotoxic. AID 588856. HepG2 CAGA-GFP viability, ATP luminescence, 18 h
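HepG2 CAGA-GFP cells (1000/well, DMEM with 1% FBS) received compound, then TGF-beta at 500 pg/mL final, and were incubated 18 hours at 37 degrees C. Viability was read by CellTiter-Glo luminescence. Media-only wells were set as complete cell-killing and DMSO as no toxicity.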
ATXN viability: reduces viability in counter-screen for ATXN expression inhibitors | S2 cells (HEK-293 line with an ATXN2-luciferase reporter) viability, CellTiter-Fluor protease fluorescence, 24 h | Potency, µM (top dose mostly 56.7 µM), hits mostly cytotoxic | 0.49% of 400,000 active; further: nearly all actives have a fitted effect of over 40% in size
DT40 TDP1 CPT: growth inhibition of DT40 Tdp1-/-;hTDP1 cells with camptothecin (screen for TDP1 inhibitors) | chicken DT40 Tdp1-/-;hTDP1 cells + 20 nM CPT, ATP luminescence, 48 h | Potency, µM (doses to about 46.2 µM), inactives show at the top dose activity change, negative = growth inhibition, most hits filed as inhibitors | 12% of 420,000 active | AID 686979; further: on the % scale 0 is the no-effect control and ±100 the full control effect; nearly all actives have a fitted effect of over 55% in size
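Chicken DT40 Tdp1-/- cells complemented with human TDP1, 400 cells/well, exposed to compounds plus 20 nM camptothecin for at least 48 h at 37 C; viability read as ATP content by CellTiter-Glo luminescence.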
TDP1 cell noCPT: qHTS for Inhibitors of human tyrosyl-DNA phosphodiesterase 1 (TDP1): qHTS in cells in absence of CPT; Potency, µM (titrated, usually from 46.2 µM), without a hit: at the highest dose activity change, negative = growth inhibition, usual class: inhibitors; AID 686978, 2013; 15% of 420,000 active; DT40 Tdp1-/- hTDP1 cells, no CPT, ATP luminescence, 48 h; further: on the % scale 0 is the no-effect control and ±100 the full control effect; nearly all actives have a fitted effect of over 55% in size
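Seeded 400 DT40-hTDP1 cells/well (vehicle DMSO, no 20 nM CPT); pinned compounds; ≥48 hr at 37 °C; CellTiter-Glo luminescence as viability measure.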
Starred values were filed as active, the others as inactive; i = inactive; ? = inconclusive; . = no result given; [ ] = another dose, or the depositor's remark. Shown are actives, neighbours in structure and some others; about 17% of the full set was active somewhere. The call rests on the fitted dose curve; in most records, active means well fitted curve in the direction sought with a large enough effect; inconclusive means small, poorly fitted or top-dose-only effect, or another doubt; inactive means no such curve, though single readings can be large; an effect the other way counts as inactive or inconclusive. Potency means the concentration at half of the fitted maximal effect.

SMILES	TGFb inhibitor	ATXN2 expr inh	HepG2 viability	ATXN viability	DT40 TDP1 CPT	TDP1 cell noCPT
CC(=O)N(c1ccccc1)C1CC(C)N(C(=O)c2ccccc2)c2ccccc21 (centres undefined)	?	-19%	-4%	i	8.2µM*	7.3µM*
CCOc1cc(NC(=O)c2ccco2)c(OCC)cc1NC(=O)c1ccco1	20%	12%	17%	i	-20%	2.9µM*
CCN(CC)c1nn2c(=O)c(C(=O)NCCc3ccc(C)cc3)cnc2s1	0%	.	-18%	.	?	?
CCCc1cc2c(cc1NC(=O)c1ccccc1F)OCO2	28%	0%	32%	i	-3%	?
COc1ccc(-c2csc(NC(=O)c3cccc(N4C(=O)CCC4=O)c3)n2)cc1OC	5%	-8%	8%	i	4.1µM*	21µM*
COc1ccc2c(CC(=O)OCC(=O)NC(=O)c3cccn3C)coc2c1	-26%	6%	-10%	i	-17%	-13%
O=C(NC(=S)Nc1ccc(CN2CCCCC2)cc1)c1cc2ccccc2o1	0%	.	-2%	i	23µM*	21µM*
COc1cccc(CNC(=O)Cc2csc(NC(=O)Nc3ccccc3OC)n2)c1	11%	4%	-6%	i	?	21µM*
O=C(NC1CCCCC1)C(c1ccncc1)N(Cc1ccc(F)cc1)C(=O)c1ccccn1 (centres undefined)	12%	.	5%	i	11%	-8%
Cc1cccc(C(C)C)c1NC(=O)C1CCN(S(=O)(=O)c2ccccc2)CC1	?	-14%	-10%	i	-22%	-5%
Cc1ccc(CNCc2cccn2-c2nnc(N3CCCC3)s2)cc1	-31%	14%	-42%	i	?	16µM*
CN1CCc2c(sc3c2c(=O)n(-c2ccc(Cl)cc2)c2nncn32)C1	0%	2%	0%	i	?	?
CC(C)(C)NC(=O)C(c1cccs1)N(CC1CCCO1)C(=O)c1ccc(-c2ccccc2)[nH]1 (centres undefined)	?	-1%	-24%	i	23µM*	21µM*
O=C(Cc1ccsc1)N1CCN(S(=O)(=O)c2ccccc2F)CC1	-2%	4%	-1%	i	-16%	-1%
Cc1cc(OCC(=O)OCC(=O)N2CCCc3ccccc32)ccc1Cl	-3%	.	3%	i	-9%	-10%
O=C(CNC(=O)c1ccc(N2CCCC2=O)cc1)Nc1ccc(F)c(F)c1F	-26%	3%	-23%	i	2%	-7%
Cc1ccc(S(=O)(=O)NN=Cc2ccccc2Cl)cc1	7%	.	-8%	i	23µM*	?
O=C1CCC(OCc2ccccc2)CCN1[C@H](CSc1ccccc1)Cc1ccccc1 (some centres undefined)	.	-1%	.	i	?	16µM*
Cc1cc(C)c2cc(CN(Cc3cccnc3)C(=O)c3ccc(F)cc3)c(Cl)nc2c1	-11%	-4%	1%	?	18µM*	15µM*
CC(CNC(=O)c1ccc2c(c1)nc1n2CCCCC1)c1ccccc1 (centres undefined)	-2%	.	-9%	.	23µM*	?
CCN(CC)S(=O)(=O)c1ccc(C)c(NC(=O)COC(=O)CCC(=O)c2cccs2)c1	5%	1%	-1%	i	3%	-11%
CC(=O)N1CCN(C(=O)CCNS(=O)(=O)c2ccc(Br)cc2)CC1	0%	-2%	-9%	?	-29%	-6%
CCN(C(=O)CSc1nc(-c2ccccc2)no1)c1ccccc1	?	0%	-27%	i	-17%	?
COCCn1c(N)c(C(=O)NCC2CCCO2)c2nc3ccccc3nc21 (centres undefined)	2%	-16%	-22%	.	?	?
CC(=O)Nc1ccc(S(=O)(=O)NCC2CCC(C(=O)NCCC(C)C)CC2)cc1 (centres undefined)	9%	0%	-3%	i	-15%	-29%
SMILES	TGFb inhibitor	ATXN2 expr inh	HepG2 viability	ATXN viability	DT40 TDP1 CPT	TDP1 cell noCPT
CC(=O)c1cccc(NC(=O)/C=C/c2ccc(S(=O)(=O)N3CCOCC3)cc2)c1	-13%	?	-10%	?	?	18µM*
CN1C(C(=O)Nc2ccc(F)cc2F)=CC(c2ccc3c(c2)OCO3)=NS1(=O)=O	-27%	-2%	-24%	?	?	?
Cc1ccc(N2CC(C(=O)NCCC3=CCCCC3)CC2=O)cc1 (centres undefined)	-20%	-1%	-19%	i	9%	3%
CC(=O)Nc1cc(-c2ccccc2CN(C)C)cn2c(-c3ccc(C(C)=O)cc3)cnc12	-19%	-10%	-14%	i	?	16µM*
COc1ccc(-c2csc(NC(=O)C3CCCO3)n2)cc1 (centres undefined)	?	51%	-5%	i	?	21µM*
CCC(=O)N1CCN(c2ccccc2NC(=O)COc2ccccc2Cl)CC1	-19%	-2%	-39%	i	23µM*	?
COc1ccc(COc2cc(-c3cccc(OC)c3)nc3ccc(NC(=O)c4ccc(OC)cc4)cc23)cc1	?	-13%	18%	?	2.6µM*	3.3µM*
c1ccc2c(c1)ccc1nnnn12	9%	-3%	9%	i	17%	0%
COc1ccc(CC(=O)NCC2(c3ccc(OC)c(OC)c3)CCOCC2)cc1	-7%	0%	4%	i	-2%	-3%
COc1ccccc1N(C(C)=O)c1nc(C)cc(C)c1C#N	-3%	-2%	-1%	?	8%	2%
CCOc1ccc(C(c2c(NC(=O)c3ccco3)sc(C)c2C)N2CCOCC2)cc1 (centres undefined)	?	-22%	-1%	i	23µM*	?
O=C(Cn1cnc2c(cnn2-c2ccccc2)c1=O)N1CCOCC1	27%	2%	7%	i	-7%	-9%
CN(C)c1nc(Cl)nc(N(C#N)CCOc2ccccc2)n1	-12%	-1%[11.3 µM]	-10%	i	-9%	16%
COc1ccc(CN(C(=O)c2cccc(OC)c2)C2CCS(=O)(=O)C2)cc1 (centres undefined)	5%	0%	-19%	i	17%	5%
